# Hits are enriched below; roughly 4.6% of the tested compounds scored in any of these assays.
# D1 ag: Allosteric Agonists of the Human D1 Dopamine Receptor: qHTS. AID 504660, 2011. D(1A) dopamine receptor (Homo sapiens), P21728. 1% of 360,000 active. activation, % at 2 µM. HEK293 T-REx D1 cells, calcium flux, agonist mode; in the data active means activation above about 30%; further: 0% is about no effect
#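 Agonism was scored from calcium flux recorded over 180 s (1 read/s) after pintool compound addition, following a 10-cycle baseline. Cells were inducible force-coupled HEK293 TREx D1, plated overnight at 30 C and loaded with no-wash calcium dye.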
# TRHR enhancer-1: qHTS for Small Molecule Agonists and Allosteric Enhancers of Human TRH Receptor: Primary Screen for Enhancers | AID 493056, 2011 | 0.66% of 360,000 active | TRHR cells, fluo-8 calcium fluorescence, EC20 TRH enhancement | enhancement, % at 2 µM | Thyrotropin-releasing hormone receptor (Homo sapiens), P34981; in the data active means enhancement above about 30%; further: 0% is about no effect
# Target sequence (P34981 whole entry, looked up): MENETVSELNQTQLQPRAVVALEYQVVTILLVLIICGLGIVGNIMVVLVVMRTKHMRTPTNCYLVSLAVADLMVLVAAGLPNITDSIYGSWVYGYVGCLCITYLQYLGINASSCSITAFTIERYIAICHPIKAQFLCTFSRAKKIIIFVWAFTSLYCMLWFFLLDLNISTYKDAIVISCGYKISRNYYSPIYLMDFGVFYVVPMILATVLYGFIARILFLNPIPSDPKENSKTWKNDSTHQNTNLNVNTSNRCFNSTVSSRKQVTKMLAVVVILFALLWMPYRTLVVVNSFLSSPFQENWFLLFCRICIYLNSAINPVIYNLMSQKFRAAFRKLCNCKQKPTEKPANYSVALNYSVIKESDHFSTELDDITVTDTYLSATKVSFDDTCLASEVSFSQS
#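 Enhancer read-out: after compound pinning and an initial kinetic agonist-mode read, an EC20 of TRH (10 nM final) was injected and fluo-8 calcium signal (Ex 480/Em 530) followed at 1 s/cycle for 100 cycles in TRHR-expressing cells.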
# D1 potentiator: Potentiators of Human D1 Dopamine Receptor: qHTS; HEK293 TREx D1 cells, calcium flux, dopamine EC20 potentiation; potentiation, % at 10 µM; 0.036% of 360,000 active; AID 504651, 2011; in the data active means potentiation above about 30%; further: 0% is about no effect
# TRHR agonist-1: qHTS for Small Molecule Agonists and Allosteric Enhancers of Human TRH Receptor: Primary Screen for Agonists; Thyrotropin-releasing hormone receptor (Homo sapiens), P34981; 0.18% of 360,000 active; activation, % at 2 µM; TRHR cells, calcium flux fluo-8, FDSS agonist mode; AID 493084, 2011; in the data active means activation above about 30%; further: 0% is about no effect
#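 Agonist-mode FDSS calcium read (Ex 480/Em 530, 1 s cycles) in 1536-well TRHR cells with fluo-8 dye, after 10-cycle baseline and 23 nL compound addition; TRH at EC20 (10 nM final) added afterwards for the enhancer phase.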
# D1 antagonist: Antagonist of Human D 1 Dopamine Receptor: qHTS; AID 504652, 2011; D(1A) dopamine receptor (Homo sapiens), P21728; activity change, negative = inhibition, % at 10 µM; HEK293 TREx D1 cells, calcium flux, dopamine EC80; active compounds read low; 3.2% of 360,000 active; in the data active means activity change below about -30%; further: on the % scale 0 is the no-effect control and ±100 the full control effect
#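 Cells carrying a force-coupled, tetracycline-inducible human D1 receptor report calcium flux. Each well gets a 10 s baseline, compound with 180 s monitoring, then an EC80 dopamine stimulus with a second 180 s kinetic read.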
# TRHR enhancer-2: qHTS for Small Molecule Agonists and Allosteric Enhancers of Human TRH Receptor: Confirmation Screen for Enhancers; shares compounds with TRHR enhancer-1; TRH receptor cell assay, enhancer confirmation qHTS; activity change, negative = inhibition, % at 46.1 µM; 970 tested, under 10 active;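 further: compound effect scored on response to added TRH at EC20 of 10 nM; 0% is about no effect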
# TRHR agonist-2: qHTS for Small Molecule Agonists and Allosteric Enhancers of Human TRH Receptor: Confirmation Screen for Agonists; shares compounds with TRHR enhancer-1; TRHR-expressing cells, agonist activation read-out; Potency, µM (highest dose often 46.1 µM), without a hit: at the highest dose activation, usual class: activators; 8% of 970 active; AID 493078, 2011; further: potency means the concentration at half of the fitted maximal effect; 0% is about no effect; nearly all actives have a fitted effect of over 75% in size
# * = called active by the depositor; ? = inconclusive; · = no result given. Unless noted, the call rests on the fitted dose curve; in most records, active means well fitted curve in the direction sought with a large enough effect; inconclusive means small, poorly fitted or top-dose-only effect, or another doubt; inactive means no such curve, though single readings can be large; an effect the other way counts as inactive or inconclusive.
SMILES,D1 ag,TRHR enhancer-1,D1 potentiator,TRHR agonist-1,D1 antagonist,TRHR enhancer-2,TRHR agonist-2
CCN(CC)c1ccc(/C=N/NC(=O)c2cccc(S(=O)(=O)N3CCOCC3)c2)c(O)c1,12.1,-1.5,-4.3,39.3*,-29.0,2.6,?
C/C(=N\NC(=O)c1ccco1)c1ccc(-c2ccccc2)cc1,2.2,9.0,-4.4,-0.3,-0.8,·,·
CCC(=O)NNC(=S)NC(=O)c1ccc(C)cc1,6.4,0.8,-2.8,0.6,-8.8,·,·
COc1ccc(C(=O)C2CCN(C(=O)c3ccco3)CC2)cc1,4.1,48.6*,-4.9,-0.5,-39.8*,?,6.7%
CN(C)S(=O)(=O)c1ccc(N2CCCC2)c(C(=O)N2CCC(C(N)=O)CC2)c1,2.9,1.3,2.0,-0.2,0.7,·,·
COc1ccc(-n2c(C)cc(/C=C3\SC(=S)N(Cc4ccco4)C3=O)c2C)cc1,20.5,4.1,-6.8,2.8,-9.0,·,·
CCc1ccc(S(=O)(=O)/N=C2\C=C(NS(=O)(=O)c3ccccc3)C(=O)c3ccccc32)cc1,-0.5,48.9*,-2.1,-0.6,-19.3,-7.4,2.0%
CC(C)N(C(C)C)S(=O)(=O)c1ccc(N2CCc3ccccc3C2)nc1,-2.6,-9.8,-3.8,1.1,-13.0,·,·
Nn1c(SCc2cccc3ccccc23)nnc1-c1ccco1,0.5,50.0*,-2.6,-0.5,-10.1,-1.2,5.3%
Cc1ccc2cc(COC(=O)C3CCCO3)c(=O)[nH]c2c1 (stereo unspecified),1.9,45.0*,-1.9,0.7,-6.7,-7.3,1.2%
O=C(CN1CCN(c2ccccc2F)CC1)c1ccc(O)cc1O,2.7,94.5*,-5.8,0.5,-8.0,-6.9,-0.6%
COc1cccc(-c2csc(-c3c(N)c(C(=O)c4ccc5c(c4)OCO5)n4ccccc34)n2)c1,11.5,-2.3,-2.7,1.7,-12.0,·,·
CCCCCc1cc(=O)oc2c(C(CCN3CCCCC3)c3cc(OC)c(OC)c(OC)c3)c(OC)cc(OC)c12 (stereo unspecified),18.2,6.4,1.9,2.9,14.8,·,·
O=C(NCc1ccco1)c1cc(S(=O)(=O)N2CCOCC2)ccc1Br,8.1,-5.8,1.6,-0.3,-3.9,·,·
CC1Cc2cc(/C(O)=C3/C(=O)C(=O)N(CCN4CCOCC4)C3c3ccc(C(C)C)cc3)ccc2O1 (stereo unspecified),1.8,3.5,-7.5,0.5,1.1,·,·
O=C(Cn1c(CO)nc2ccccc21)Nc1ccccc1Cl,7.3,-4.2,-3.3,0.1,0.7,·,·
O=C(COC(=O)c1ccc(Cl)c([N+](=O)[O-])c1)NC1CCCC1,0.8,-4.6,-4.5,-0.7,-23.7,·,·
Cc1c(NC(=S)NC(=O)c2cccc3ccccc23)cccc1C(=O)O,5.2,65.2*,-1.8,-0.4,-4.5,-5.1,-0.7%
Cc1cc(-n2c(SCc3ccccc3F)nc3n[nH]c(C)c3c2=N)ccc1Cl,0.4,54.0*,-6.4,0.9,-3.3,-11.5,0.8%
O=C(NCCCN1CCCCC1)C1CCC(CNS(=O)(=O)c2cccc3nsnc23)CC1 (stereo unspecified),0.4,47.6*,0.2,1.0,5.0,-0.5,-0.8%
CCOC(=O)c1c[nH]n(-c2ccccc2)c1=O,1.1,0.3,-5.2,0.3,-15.2,·,·
CCN(CC)S(=O)(=O)c1ccc(C(=O)N(c2ccc(C)cc2)C2C=CS(=O)(=O)C2)cc1 (stereo unspecified),4.0,41.7*,3.9,-1.3,33.0,-7.4,-0.7%

# Assay outcomes as filed in PubChem.
